Inconclusive results are not listed. Activity calls are given as the source filed them. Unless noted, calls come from the whole dose curve; as a rule, active = well fitted curve in the direction sought with a large enough effect in the repeat runs; inconclusive = weak or mixed curves; inactive = no such curve, though single readings can be large; an effect the other way counts as inactive or inconclusive.
Columns and labels:
[1] = qHTS assay for small molecule agonists of the p53 signaling pathway (AID 651631; calls by dose curve; note: nearly all actives have a fitted effect of over 15% in size)
Outline: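 Beta-lactamase reporter activity under p53 response elements was quantified in HCT-116 cells by FRET fluorescence, following 16 h incubation with test compounds at 37 °C and 2 h substrate development at room temperature.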

[2] = qHTS assay for small molecules that induce genotoxicity in human embryonic kidney cells expressing luciferase-tagged ATAD5 (AID 651632); note: nearly all actives have a fitted effect of over 15% in size
Outline: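 Genotoxicity read-out via ATAD5-luciferase: HEK293T cells, 16 hr compound incubation at 37C, Amplite detection.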

[3] = qHTS assay for small molecule agonists of the p53 signaling pathway - cell viability (AID 651633; calls by dose curve;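 note: p53RE-bla HCT reporter cells with a stable beta-lactamase p53 reporter; series mostly up to about 83 µM; nearly all actives have a fitted effect of over 30% in size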)
Outline: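 p53RE-bla cells, seeded at 4,000 per well and rested 5 h at 37 C/5% CO2, received compounds in DMSO for 16 h at 37 C. CellTiter-Glo was then added, and luminescence was read after 30 min at room temperature to gauge cytotoxicity.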

[4] = qHTS assay for small molecules that induce genotoxicity in human embryonic kidney cells expressing luciferase-tagged ATAD5 - cell viability (AID 651634; calls by dose curve; note: nearly all actives have a fitted effect of over 25% in size)
Outline: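 Live-cell protease activity (CellTiter-Fluor, fluorescence) indicates viability. HEK293T cells with luciferase-tagged ATAD5; 15.5 hr compound treatment at 37C.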

[5] = qHTS assay for small molecule disruptors of the mitochondrial membrane potential - cell viability (AID 720634; calls by dose curve;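 note: human HepG2 liver cancer cells; series mostly up to about 83 µM; nearly all actives have a fitted effect of over 20% in size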)
Outline: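 Human hepatoma HepG2 cells were treated for 1 hr with test chemicals, then given m-MPI dye and CellTiter-Glo. Cell viability reflects luminescence proportional to cellular ATP.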

[6] = qHTS assay for small molecule disruptors of the mitochondrial membrane potential (AID 720635)
Outline: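 HepG2 cells (2,000/well) attached overnight at 37C, then took compound for 1 hr at 37C, 5% CO2. Mito-MPS dye was added for 30 min; fluorescence was read at 490/535 nm (monomers) and 540/590 nm (aggregates).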

[7] = qHTS assay to test for compound auto fluorescence at 590 nm (red) in HepG2 cells (AID 720674)
Outline: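 Compound auto-fluorescence is scored relative to Rose Bengal sodium, measured at 540/590 nm in live HepG2 cultures after 1 hr compound contact (37 C, 5% CO2).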

[8] = qHTS assay to test for compound auto fluorescence at 535 nm (green) in HepG2 cells (AID 720675)
[9] = qHTS assay to test for compound auto fluorescence at 460 nm (blue) in HEK293 cells (AID 720678)
Outline: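 HEK293 cells (2,000/well, medium with 10% dialyzed FBS) attached 4-5 hr, then exposed to compound overnight at 37C, 5% CO2. Blue fluorescence read at 405/460 nm, with triamterene as reference fluorophore.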

[10] = qHTS assay to test for compound auto fluorescence at 590 nm (red) in HEK293 cells (AID 720679)
Outline: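 HEK293 cells (2,000/well, 10% dialyzed FBS) attached 4-5 hr, then dosed with compound or DMSO and incubated overnight at 37C, 5% CO2. Red fluorescence read at 540/590 nm, Rose Bengal sodium as reference fluorophore.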

[11] = qHTS assay to test for compound auto fluorescence at 535 nm (green) in HEK293 cells (AID 720680)
[12] = qHTS assay to test for compound auto fluorescence at 460 nm (blue) in HEK293 cell free culture (AID 720681)
Outline: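 Test compounds were pinned into cell-free culture medium (DMEM with 10% FBS) and fluorescence was read directly at Ex/Em 405/460 nm. Signals were expressed as fluorescence equivalents of triamterene, with DMSO vehicle as control.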

[13] = qHTS assay to test for compound auto fluorescence at 535 nm (green) in HEK293 cell free culture (AID 720682)
Outline: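 Each library compound, or DMSO control, is added by pintool to medium alone, comprising DMEM and 10% FBS. Emission at 535 nm following 485 nm excitation is quantified against fluorescein.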

[14] = qHTS assay to test for compound auto fluorescence at 590 nm (red) in HEK293 cell free culture (AID 720683)
Outline: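 Tox21 10K library compounds were pinned into cell-free DMEM with 10% FBS and fluorescence was read at excitation 540 nm. Activity is expressed as Rose Bengal sodium equivalency.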

[15] = qHTS assay to test for compound auto fluorescence at 460 nm (blue) in HepG2 cell free culture (AID 720685)
Outline: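 Compound (23 nL) or DMSO pinned into cell-free MEM with 10% FBS; blue fluorescence read at 405/460 nm excitation/emission, expressed as auto-fluorescence equivalency to triamterene.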

[16] = qHTS assay to test for compound auto fluorescence at 535 nm (green) in HepG2 cell free culture (AID 720686)
[17] = qHTS assay to test for compound auto fluorescence at 460 nm (blue) in HepG2 cells (AID 720687)
Outline: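 Cells (2,000/well in MEM with 10% FBS) attached overnight at 37 C, then were exposed to compound or DMSO for 1 hr at 37 C, 5% CO2. Fluorescence read at Ex/Em 405/460 nm, expressed as triamterene-equivalent signal.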

[18] = qHTS assay to test for compound auto fluorescence at 590 nm (red) in HepG2 cell free culture (AID 720684)
Outline: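 Red fluorescence (540 nm excitation, 590 nm emission) was measured after compound transfer into cell-free MEM supplemented with 10% FBS. Values are equivalencies against Rose Bengal sodium.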

[19] = molecular target: Glucocorticoid receptor (Homo sapiens) (UniProt P04150); test: qHTS assay to identify small molecule agonists of the glucocorticoid receptor (GR) signaling pathway (AID 720691; active = well fitted activation curve with a large enough effect in the signal ratio in the repeat runs, not every such curve was filed as active; the % refers to the signal ratio)
Outline: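 Beta-lactamase reporter activity, read as fluorescence intensity, was measured in GR-bla HeLa cells exposed to compounds for 18 h at 37 C and then loaded with LiveBLAzer B/G FRET substrate for 2 h at room temperature.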

[20] = molecular target: Glucocorticoid receptor (Homo sapiens) (UniProt P04150); test: qHTS assay to identify small molecule antagonists of the glucocorticoid receptor (GR) signaling pathway (AID 720692; active = well fitted inhibition curve with a large enough effect in the signal ratio in the repeat runs, not every such curve was filed as active; the % refers to the signal ratio)
Outline: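 Fluorescence from cleaved LiveBLAzer B/G FRET substrate reports GRE-driven beta-lactamase in HeLa cells; compounds are tested against 5 nM dexamethasone (final) over 18 h at 37 C, substrate incubation 2 h at room temperature.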

Measured: Potency

Glucocorticoid receptor (Homo sapiens), sequence (P04150 whole entry, looked up): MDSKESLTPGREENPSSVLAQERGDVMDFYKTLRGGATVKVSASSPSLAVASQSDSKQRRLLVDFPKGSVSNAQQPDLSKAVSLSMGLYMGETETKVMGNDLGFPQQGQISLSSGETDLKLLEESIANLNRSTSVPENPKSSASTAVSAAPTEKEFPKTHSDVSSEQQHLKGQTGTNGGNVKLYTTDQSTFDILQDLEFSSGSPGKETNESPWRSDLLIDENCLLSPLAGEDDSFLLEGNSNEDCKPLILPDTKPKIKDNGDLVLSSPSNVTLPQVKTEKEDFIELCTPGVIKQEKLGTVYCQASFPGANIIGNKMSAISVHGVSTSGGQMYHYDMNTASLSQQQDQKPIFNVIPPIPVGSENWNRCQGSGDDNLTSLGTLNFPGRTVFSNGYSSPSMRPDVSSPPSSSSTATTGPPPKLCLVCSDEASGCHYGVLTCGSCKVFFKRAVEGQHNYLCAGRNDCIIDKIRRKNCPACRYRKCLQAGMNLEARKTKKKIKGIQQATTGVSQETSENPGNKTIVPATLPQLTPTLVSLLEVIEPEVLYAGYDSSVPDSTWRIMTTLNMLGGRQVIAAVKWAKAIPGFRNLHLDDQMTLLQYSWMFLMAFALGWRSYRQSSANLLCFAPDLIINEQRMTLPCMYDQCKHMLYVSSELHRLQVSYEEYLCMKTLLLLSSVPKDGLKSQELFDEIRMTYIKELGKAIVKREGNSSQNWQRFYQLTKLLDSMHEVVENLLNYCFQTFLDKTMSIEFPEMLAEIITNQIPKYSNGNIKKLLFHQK

NC(=O)c1cn(Cc2c(F)cccc2F)nn1
not listed: [18] | [19] | [20]
inactive: all other assays above

CC(C)c1cc2c(cc1S(=O)(=O)O)[C@@]1(C)CCC[C@@](C)(C(=O)O)[C@@H]1CC2
not listed: [19] | [20]
inactive: all other assays above

Nc1cc(=O)[nH]c(N)n1
not listed: [19] | [20]
inactive: all other assays above

CC(=O)Nc1c(I)cc(I)c(C(=O)O)c1I
inactive: all assays above

O=C1NC(=O)[C@@]2(CCOc3ccc(F)cc32)N1
not listed: [19] | [20]
inactive: all other assays above

Cn1c(N)c(N=O)c(=O)n(C)c1=O
inactive: all assays above

FC(F)OC(Cl)C(F)(F)F (stereo not drawn)
inactive: all assays above

CCSC(=O)N(CC(C)C)CC(C)C
not listed: [15]
inactive: all other assays above

CCOC(=O)c1ccc(C)cc1
not listed: [19]
inactive: all other assays above

CC(C)NCC(O)c1ccc(NS(C)(=O)=O)cc1 (stereo not drawn)
not listed: [18]
inactive: all other assays above

CCN(CC)CCNC(=O)c1cc(S(C)(=O)=O)ccc1OC
not listed: [19]
inactive: all other assays above

CCOC(=O)c1cccc(N)c1
not listed: [19] | [20]
inactive: all other assays above

CC(C[N+](C)(C)C)OC(N)=O (stereo not drawn)
not listed: [13] | [19]
inactive: all other assays above

O=C(O)CCCl
not listed: [12] | [15]
inactive: all other assays above

Cn1cc(S(C)=O)c(=O)c2ccc(F)cc21 (stereo not drawn)
not listed: [13] | [19]
inactive: all other assays above

O=C(O)CCCc1ccccc1
not listed: [13]
inactive: all other assays above

CC(=O)CC(C)(C)C1CCCCC1
not listed: [6] | [19] | [20]
inactive: all other assays above

N[C@H](C(=O)O)c1ccc(O)cc1
not listed: [13] | [15]
inactive: all other assays above

CCCCCCCCCCCC
not listed: [18] | [19]
inactive: all other assays above

CCN1CCC[C@H]1CNC(=O)c1c(O)c(Cl)cc(Cl)c1OC
not listed: [6] | [15] | [19] | [20]
inactive: all other assays above

CCOC(=O)C(=O)OCC
not listed: [18]
inactive: all other assays above

NS(=O)(=O)c1cc2c(cc1Cl)NC(C1CC3C=CC1C3)NS2(=O)=O (stereo not drawn)
not listed: [6]
inactive: all other assays above

COC(=O)NN
not listed: [6]
inactive: all other assays above

NS(=O)(=O)c1ccc(C(=O)O)cc1
not listed: [12] | [15] | [19]
inactive: all other assays above

C=CCCCCCCCCC=O
not listed: [6]
inactive: all other assays above

COc1ccc2c(c1)c(CC(=O)OCC(=O)O)c(C)n2C(=O)c1ccc(Cl)cc1
not listed: [6] | [20]
inactive: all other assays above

C[N+](C)(C)CC(O)CC(=O)[O-] (stereo not drawn)
not listed: [13]
inactive: all other assays above

COC(=O)[C@@H](N)Cc1ccc(O)c(O)c1
not listed: [12] | [19] | [20]
inactive: all other assays above

C[C@H]1C[C@@H](O)CC(C)(C)C1
not listed: [12] | [13] | [15]
inactive: all other assays above

Cc1ccc(=O)n(-c2ccccc2)c1
not listed: [6] | [19] | [20]
inactive: all other assays above

CCCCCCOC(=O)CCCCC(=O)OCCCCCC
not listed: [12] | [13] | [19] | [20]
inactive: all other assays above

CCOC(=O)CCC(C)=O
not listed: [6]
inactive: all other assays above

— PubChem BioAssay (Tox21)
